Compound activity: PubChem BioAssay, National Center for Advancing Translational Sciences (NCATS)
Sampled rows, rich in hits. Any-hit rate of the full collection: about 21%.
Pf growth 96h: Primary qHTS for delayed death inhibitors of the malarial parasite plastid, 96 hour incubation; 320,000 compounds, 6.9% hits; AID 504834, 2011; P. falciparum luciferase reporter growth, 96 h; Potency, µM (doses to about 28.7 µM), for inactives: top-dose activity change, negative = inhibition, most hits filed as inhibitors; further: potency means the concentration at half of the fitted maximal effect; on the % scale 0 is the no-effect control and ±100 the full control effect
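P. falciparum expressing integrated firefly luciferase, in erythrocytes at 2% hematocrit, 0.05% parasitemia, incubated with compounds 96 h at 37 C, 5% CO2. Growth inhibition read as loss of luminescence; two-generation exposure targets delayed-death apicoplast inhibitors.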
Pf growth 48h: Primary qHTS for delayed death inhibitors of the malarial parasite plastid, 48 hour incubation; P. falciparum luciferase growth in erythrocytes, 48 h; Potency, µM (highest dose often 28.7 µM), without a hit: at the highest dose activity change, negative = inhibition, hits mostly inhibitors; 310,000 compounds, 5.9% hits; further: potency means the concentration at half of the fitted maximal effect; on the % scale 0 is the no-effect control and ±100 the full control effect
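Here the parasites carry a stable luciferase gene and grow inside erythrocytes in Albumax-based RPMI medium with compound for one erythrocytic cycle. Activity is scored as loss of luminescent signal.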
Cycloheximide cs: Cycloheximide Counterscreen for Small Molecule Inhibitors of Shiga Toxin. AID 2314, 2010. 300,000 compounds, 12% hits. max response, %. cell reporter, cycloheximide protein synthesis inhibition counterscreen; in the data active means max response mostly above about 13%, no sharp cut-off; inactive means mostly below about 14%; further: read at 38.3 µM for the half of the compounds with a filed dose; 0% is about no effect
NS1 function inh: qHTS Assay for Inhibitors of Influenza NS1 Protein Function; Potency, µM (doses to about 46.1 µM), for the others: at the highest dose activity, positive = more growth; 270,000 compounds, 0.4% hits; AID 2326, 2010; calls by dose curve; further: potency means the concentration at half of the fitted maximal effect; actives are rising curves; nearly all actives have a fitted effect of over 50% in size
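OD600 was taken as the measure of yeast growth restored by compound in an NS1-expressing S. cerevisiae strain. Cells had been washed out of glucose medium and diluted 1:100 into galactose -URA medium, pH 6.0.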
Shiga inhibitor: A qHTS for Small Molecule Inhibitors of Shiga Toxin; Vero cells, Shiga toxin protein synthesis inhibition reporter; inhibition, % at 38.7 µM; 290,000 compounds, 9.2% hits; AID 2315, 2010; in the data active means inhibition mostly above about 28%, no sharp cut-off; inactive means mostly below about 43%; further: 0% is about no effect
Starred values were filed as active, the others as inactive. Unless noted, the call rests on the fitted dose curve; in most records, active means well fitted inhibition curve with a large enough effect; inconclusive means small, poorly fitted or top-dose-only effect, or another doubt; inactive means no such curve, though single readings can be large or run the other way.

Screening Cc1csc(NC(=O)NCC2CCCC(CNC(=O)Nc3nc(C)cs3)C2)n1 (stereo not given) returned Pf growth 96h inconclusive, Pf growth 48h 11.7µM*, Cycloheximide cs 30.4*, NS1 function inh 7.5% and Shiga inhibitor 42.6*.
For Cc1cccc(-c2nnc(NC(=O)c3ccc(N4C(=O)CCC4=O)cc3)s2)c1 the results were Pf growth 96h 4.65µM*, Pf growth 48h inconclusive, Cycloheximide cs -3.4, NS1 function inh 9.1% and Shiga inhibitor -12.6.
COc1ccc(CNC(=S)N/N=C(\C)c2ccc(OC)cc2)cc1 was read as Pf growth 96h inconclusive, Pf growth 48h 9.6%, Cycloheximide cs 14.6, NS1 function inh -4.2% and Shiga inhibitor 64.0*.
For Cc1ccc(S(=O)(=O)N[C@H](C(=O)N2CCC(C(=O)N[C@@H](CC(=O)O)C(=O)O)CC2)C(C)C)cc1 the results were Pf growth 96h -30.3%, Pf growth 48h -0.8%, Cycloheximide cs -2.4, NS1 function inh 8.1% and Shiga inhibitor -2.7.
For CCOC(=O)c1c(NC(=S)Nc2ccc(OCC)cc2)sc2c1CCN(C)C2 the results were Pf growth 96h 3.7µM*, Pf growth 48h 8.28µM*, Cycloheximide cs 18.4*, NS1 function inh -8.1% and Shiga inhibitor 35.7.
For COC(=O)c1coc(-c2ccc(OC)cc2)c1C(=O)OC the results were Pf growth 96h 119.8%, Cycloheximide cs 43.4*, NS1 function inh -75.3% and Shiga inhibitor 70.5.
For Cc1ccccc1OCC(=O)NC(=S)Nc1cccc2cc(O)ccc12 the results were Pf growth 96h 32.9%, Pf growth 48h 36.6%, Cycloheximide cs -1.5, NS1 function inh -17.7% and Shiga inhibitor -3.6.
Cc1cc2c(NC(=O)Nc3ccc(C(F)(F)F)cc3)cccc2nn1 was read as Pf growth 96h 9.28µM*, Pf growth 48h 10.4µM*, Cycloheximide cs 1.5, NS1 function inh 3.4% and Shiga inhibitor 5.4.
CCCn1c(SCC(=O)N2CCCc3ccccc32)nnc1-c1ccccn1 was read as Pf growth 96h 9.6%, Pf growth 48h inconclusive, Cycloheximide cs 0.5, NS1 function inh -14.8% and Shiga inhibitor -5.0.
Screening CCOC(=O)C1(CCCc2ccccc2)CCN(CCCn2cccn2)CC1 returned Pf growth 96h 10.4µM*, Pf growth 48h inconclusive, Cycloheximide cs -0.4, NS1 function inh 0.5% and Shiga inhibitor -6.8.
CN(c1ccccc1C(=O)N1CCN(Cc2ccc3c(c2)OCO3)CC1)S(C)(=O)=O was read as Pf growth 96h inconclusive, Pf growth 48h 11.2%, Cycloheximide cs -2.0 and Shiga inhibitor -8.8.
Screening O=C(CN1CCCCCC1)Nc1ccccc1OC(F)F returned Pf growth 96h 15.2%, Pf growth 48h 9.6%, Cycloheximide cs -2.7, NS1 function inh 3.8% and Shiga inhibitor 6.8.
`C[n+]1ccn(CC(=O)c2cc(C(C)(C)C)c(O)c(C(C)(C)C)c2)c1` gave Pf growth 96h 20.4%, Pf growth 48h 9.28µM*, Cycloheximide cs -3.6, NS1 function inh 5.7% and Shiga inhibitor -11.2.
For CCOc1ccc(C(=O)Nc2ccc(N3CCN(C(C)=O)CC3)cc2)cc1[N+](=O)[O-] the results were Pf growth 96h -11.4%, Pf growth 48h 0.0%, Cycloheximide cs -2.9, NS1 function inh -2.1% and Shiga inhibitor -9.9.
`O=S(=O)(NC1=NCCC1)c1cccc(NC(=S)NCCc2ccccc2)c1` gave Pf growth 96h 50.0%, Pf growth 48h 8.0%, Cycloheximide cs 9.3, NS1 function inh -1.6% and Shiga inhibitor 28.9.
For COc1cc(OC)cc(C(=O)NC(=S)N2CCCCCC2)c1 the results were Pf growth 96h 36.0%, Pf growth 48h inconclusive, Cycloheximide cs -2.0, NS1 function inh -7.5% and Shiga inhibitor -21.8.
Screening O=S(=O)(Nc1ccc(-c2nc3cccnc3s2)cc1)c1cc(F)ccc1F returned Pf growth 96h 51.5%, Pf growth 48h 40.6%, Cycloheximide cs 36.7*, NS1 function inh 9.7% and Shiga inhibitor 67.3*.
`O=C(NCCCN1CCOCC1)C1CCN(S(=O)(=O)c2cccc(C(F)(F)F)c2)CC1` gave Pf growth 96h 68.0% and Pf growth 48h 2.6%.
Screening S=C(Nc1cc(Cl)ccc1Oc1ccccc1)N1CCN(c2ccccn2)CC1 returned Pf growth 96h -72.8%, Pf growth 48h -69.8%, Cycloheximide cs -3.4, NS1 function inh -4.2% and Shiga inhibitor 7.0.
Screening CC(C)(C)NC(=O)CN(CCN1CCOCC1)C(=O)CNS(=O)(=O)c1ccc(Cl)cc1 returned Pf growth 96h -17.0%, Pf growth 48h 37.2%, Cycloheximide cs 0.8, NS1 function inh -5.5% and Shiga inhibitor 0.5.
For O=C(CNc1ccccc1Cl)c1ccc(Br)cc1 the results were Pf growth 96h inconclusive, Pf growth 48h inconclusive, Cycloheximide cs 2.5 and NS1 function inh -25.7%.
For O=C(N/N=C/c1cccs1)c1ccccn1 the results were Pf growth 96h 406.0%, Pf growth 48h 362.9%, Cycloheximide cs 32.7*, NS1 function inh -15.1% and Shiga inhibitor 110.7*.
Cc1c(/C=N/NC(N)=O)c2ccccn2c1C(=O)c1ccc(F)cc1 was read as Pf growth 96h inconclusive, Pf growth 48h 1.2%, Cycloheximide cs -1.9, NS1 function inh 15.7% and Shiga inhibitor -6.0.
COC(=O)c1c(NC(=O)CN2CCN(c3ccccc3)CC2)c2c(C)cccc2n1C was read as Pf growth 96h 5.86µM*, Cycloheximide cs 1.1, NS1 function inh -53.3% and Shiga inhibitor -12.9.
For Cn1c(=O)c2c(nc(N3CCCCC3)n2CCSc2nc3ccccc3s2)n(C)c1=O the results were Pf growth 96h 5.0%, Pf growth 48h 0.7%, Cycloheximide cs -1.5, NS1 function inh -46.4% and Shiga inhibitor -10.4.
`Cc1cc2ccccc2c(=O)n1CC(=O)NCc1ccco1` gave Cycloheximide cs -2.2, NS1 function inh -5.6% and Shiga inhibitor -15.9.
For COc1ccc(-c2cc(C(=O)N3CCN(c4ncccn4)CC3)c3ccccc3n2)c(OC)c1 the results were Pf growth 96h 1.85µM*, Pf growth 48h inconclusive, Cycloheximide cs -2.2, NS1 function inh -57.4% and Shiga inhibitor 18.2.
Screening Nc1nc2c(s1)CCc1ccccc1-2 returned Pf growth 96h 55.7%, Cycloheximide cs 20.9*, NS1 function inh -66.5% and Shiga inhibitor 37.9*.
Screening CC1=CCC2CC1C2(C)C (stereo not given) returned Pf growth 96h -10.4% and Pf growth 48h 0.5%.
CC1C(=O)N2CCCc3cc(NC(=O)C(=O)NCCc4ccccc4)cc1c32 (stereo not given) was read as Pf growth 96h 13.1µM* and Pf growth 48h inconclusive.
